High-throughput results from PubChem.
Rows were chosen to be rich in hits. Some 3.6% of all compounds tested hit in one or more screens of this group.
APOBEC3G inh – APOBEC3G (human) deaminase inhibition | recombinant A3G, ssDNA deamination FAM/TAMRA fluorescence | inhibition, % at 20 µM | 330,000 tested, 0.28% active | Q9HC16 | AID 493012;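 active means inhibition of at least 40% at 20 µM, with no more than 30% in the related APOBEC3A deaminase screen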;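 further: plate controls were DMSO wells with A3G for no effect and wells lacking A3G enzyme for full effect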
Target sequence (Q9HC16 whole entry, looked up): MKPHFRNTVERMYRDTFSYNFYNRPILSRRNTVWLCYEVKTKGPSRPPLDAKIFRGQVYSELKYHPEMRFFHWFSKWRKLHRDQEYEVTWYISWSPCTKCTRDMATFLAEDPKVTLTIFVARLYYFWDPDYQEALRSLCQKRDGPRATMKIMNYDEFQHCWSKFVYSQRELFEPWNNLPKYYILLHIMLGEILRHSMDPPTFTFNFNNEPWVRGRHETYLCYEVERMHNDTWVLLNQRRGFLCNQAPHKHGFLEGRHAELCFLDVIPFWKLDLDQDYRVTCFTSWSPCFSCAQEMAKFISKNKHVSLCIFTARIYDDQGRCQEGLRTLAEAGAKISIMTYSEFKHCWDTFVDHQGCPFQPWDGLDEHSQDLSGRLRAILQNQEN
esBAF inh – SWI/SNF esBAF complex inhibition. mouse ES cells, Bmi1-luciferase knock-in reporter, 24 h; 100% = twice the neutral-well signal. reporter increase, % at 12.5 µM. 350,000 tested, 2% active. AID 602393; in the data active means activation above about 40%;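 further: 0% = median of the plate's neutral control wells and 100% = double that signal; a rise in the Bmi1 reporter signal indicates esBAF inhibition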
PHOSPHO1 block – PHOSPHO1 (human) inhibition; Q8TCT1; recombinant PHOSPHO1, absorbance phosphatase assay; inhibition, % at 13.3 µM; 290,000 tested, 1.1% active; AID 1565; in the data active means inhibition above about 60%
Target sequence (Q8TCT1 whole entry, looked up): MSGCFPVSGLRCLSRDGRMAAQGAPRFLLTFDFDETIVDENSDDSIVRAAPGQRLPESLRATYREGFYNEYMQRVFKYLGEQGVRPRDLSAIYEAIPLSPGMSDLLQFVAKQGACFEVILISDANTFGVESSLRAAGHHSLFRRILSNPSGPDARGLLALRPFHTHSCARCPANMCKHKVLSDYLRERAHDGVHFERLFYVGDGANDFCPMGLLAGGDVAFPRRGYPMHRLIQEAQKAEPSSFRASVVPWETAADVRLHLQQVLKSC
MITF act – activators of MITF-driven TRPM1 promoter activity in SK-MEL-5 cells; SK-MEL-5 TRPM1-promoter luciferase, 24 h; % of positive control, neutral wells = 0; activation, % at 12.5 µM; 300,000 tested, 0.75% active;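 active means mean activation of at least 80% with every replicate also reaching 80%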;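 further: 0% = neutral control wells and 100% = parthenolide positive control wells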
A3A deaminase – human APOBEC3A DNA deaminase inhibition. P31941. recombinant A3A, FAM/TAMRA ssDNA deamination fluorescence. inhibition, % at 20 µM. 330,000 tested, 0.41% active;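 active means at least 40% inhibition at 20 µM here, with at most 30% in a related deaminase screen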;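 further: plate controls were A3A with DMSO for no effect and wells lacking A3A enzyme for full effect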
Wnt bcat act – activates Wnt/beta-catenin signaling in a reporter cell assay. activator, plate reader. activation, % at 9.35 µM. 300,000 tested, 1.2% active. AID 743398; in the data active means activation above about 30%, passing the limit was not always enough;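 further: 0% = neutral control wells and 100% = positive control wells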
APOBEC3A confirm – confirmation of human APOBEC3A DNA deaminase inhibitors; shares compounds with A3A deaminase; inhibition, % at 20 µM; 1,400 tested, 63% active; recombinant A3A, ssDNA deaminase UDG fluorescence assay; AID 493151;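 active means inhibition reaching a set limit, 80% of the first screen's cutoff, at 20 µM in any replicate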;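 further: plate controls were DMSO wells with A3A for no effect and wells lacking A3A enzyme for full effect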
UDG ctr A3A – UDG inhibition in APOBEC3A counter-screen; shares compounds with A3A deaminase; UDG counterscreen, FAM/TAMRA uracil oligo fluorescence; inhibition, % at 20 µM; 1,000 tested, under 10 active; call rule not given here
Active calls of the source: *; nt = no result shown; ! = repeats disagree.

SMILES | APOBEC3G inh | esBAF inh | PHOSPHO1 block | MITF act | A3A deaminase | Wnt bcat act | APOBEC3A confirm | UDG ctr A3A
O=C(COc1ccccc1F)Nc1ccc2c(c1)OCCO2 | -6 | -20 | 13 | 76 | 0 | 19 | nt | nt
O=C(C[C@H]1CC[C@@H]2[C@H](COC[C@H](O)CN2S(=O)(=O)c2cccc(Cl)c2)O1)N1CCOCC1 | nt | -8 | nt | nt | nt | nt | nt | nt
CO[C@@H]1CN(C)C(=O)c2cc(NC(=O)Nc3cccc(Cl)c3)ccc2OC[C@H](C)NC[C@@H]1C | nt | 1 | nt | nt | nt | nt | nt | nt
CC1=NN(C(N)=S)C(=O)C1N=Nc1ccccc1Cl (stereo not drawn) | -6 | 11 | 13 | 8 | 0 | 2 | nt | nt
CC(O)/C=C/c1cccc[n+]1C (stereo not drawn) | 27 | -5 | 84* | 4 | 60* | -2 | 80* | 6
C[n+]1c(/C=C/c2ccc(O)cc2)ccc2ccccc21 | 28 | 62* | 22 | 30 | 57* | 24 | 75* | 5
CO[C@@H]1CN(C)C(=O)c2cc(NC(=O)c3cnccn3)ccc2OC[C@H](C)N(C)C[C@H]1C | nt | -1 | nt | nt | nt | nt | nt | nt
Cc1ccc(C)c(NC(=O)c2cc[n+](C)cc2)c1 | 9 | -5 | 14 | nt | 79* | -1 | 69* | -2
O=C(Nc1ccccc1)c1ccc(CSc2ncccn2)cc1 | 19 | 3 | -14 | 41 | 43* | nt | 20 | nt
CCC(=O)N(C)C[C@@H]1Oc2ncc(C#CC(C)C)cc2C(=O)N([C@H](C)CO)C[C@@H]1C | nt | 1 | nt | nt | nt | nt | nt | nt
COc1ccc(S(=O)(=O)Nc2ccc3c(c2)CC(=O)N([C@@H](C)CO)C[C@@H](C)[C@H](CN(C)Cc2ccc(C(=O)Nc4ccccc4N)cc2)O3)cc1 | nt | -7 | nt | nt | nt | nt | nt | nt
O=C(CSc1ccccn1)N1CCc2ccccc21 | 6 | nt | -78 | 68 | 66* | 5 | 23 | nt
CN(C)S(=O)(=O)c1ccc(C(=O)Nc2nnc(SCc3ccccc3)s2)cc1 | -5 | nt | 11 | -3 | -4 | -3 | nt | nt
C[C@H]1CN([C@@H](C)CO)C(=O)c2cc(NC(=O)CCCN(C)C)ccc2O[C@@H]1CN(C)S(=O)(=O)c1ccccc1 | nt | -1 | nt | nt | nt | nt | nt | nt
CN(C)c1ccc(N=Nc2ccc(C(=O)O)cc2)cc1 | 25 | nt | 35 | -65 | 64* | 7 | 54* | 1
CCOC(=O)c1[nH]c2ccc(OC)cc2c1NC(=O)CCN1CCC(C)CC1 | 14 | nt | 71* | nt | 49* | nt | 22 | nt
O=C(CN1C(=O)NC2(CCSC2)C1=O)NCc1ccccc1 (stereo not drawn) | -9 | 0 | 10 | -6 | 84* | -1 | -6 | -2
O=C(CSc1ncnc2nc[nH]c12)Nc1ccccc1C(F)(F)F | 25 | -9 | 79* | -9 | 57* | 3 | 39* | -4
O=C1N=C(N2CCOCC2)S/C1=C/c1cccs1 | -1 | 10 | 23 | 7 | 71* | nt | -2 | -3
O=C(Cn1sc2ccccc2c1=O)Nc1ccc(Cl)cc1 | nt | -5 | nt | nt | nt | -2 | nt | nt
O=C(/C=C\Nc1ccccn1)c1ccccc1 | -4 | -48 | 2 | nt | -3 | 6 | nt | nt
COc1ccc(N2Cc3cccc(C(=O)N4CCN(C(=O)c5ccco5)CC4)c3C2=O)cc1 | 29 | -2 | -4 | 3 | 59* | -4 | 43* | nt
COc1ccc(C(=O)OCC[N+]2(C)CCCCC2)cc1 | 12 | nt | -20 | 0 | 64* | 0 | 78* | -3
N#Cc1ccccc1CN1C(=O)S/C(=C/c2cccn2-c2ccc(C(=O)O)cc2)C1=O | 14 | nt | -1 | -3 | 44* | nt | 25* | -3
C[C@@H]1CN([C@@H](C)CO)S(=O)(=O)c2ccc(C#Cc3ccccc3F)cc2O[C@H]1CN(C)C(=O)Cc1ccncc1 | nt | 4 | nt | nt | nt | nt | nt | nt
SMILES | APOBEC3G inh | esBAF inh | PHOSPHO1 block | MITF act | A3A deaminase | Wnt bcat act | APOBEC3A confirm | UDG ctr A3A
CC(=O)Nc1nc2c(ccc3ccccc32)s1 | 9 | 13 | nt | nt | 49* | 2 | 13 | nt
CCCN(C)C[C@H]1Oc2cc(C#CC3CCCCC3)ccc2S(=O)(=O)N([C@@H](C)CO)C[C@H]1C | nt | -5 | nt | nt | nt | nt | nt | nt
COC(=O)C1=C(C)N(Cc2ccccc2)C(=NCCc2cccnc2)N[C@H]1c1ccccc1 | 27 | 1 | -19 | 12 | 80* | nt | 74* | -3
C[C@H](CO)N1C[C@H](C)[C@@H](CN(C)Cc2ccc(C(F)(F)F)cc2)Oc2ccc(NS(=O)(=O)c3cccs3)cc2C1=O | nt | -7 | nt | nt | nt | nt | nt | nt
Cc1c(NC(=O)c2cc(-n3cnnc3)ccc2Cl)cccc1-c1nc2ccccc2o1 | 25 | nt | 13 | 3 | 46* | nt | 64* | -2
Cc1noc(C)c1NC(=O)Nc1cccc2c1O[C@H](CN(C)Cc1ccc3c(c1)OCO3)[C@H](C)CN([C@@H](C)CO)C2=O | nt | -1 | nt | nt | nt | nt | nt | nt
CCOC(=O)C1=C(COC(=O)/C=C/c2ccco2)NC(=O)NC1C (stereo not drawn) | 5 | nt | nt | -6 | 48* | 0 | 44* | 4
COc1ccc(-c2csc(NC(C)=O)n2)cc1OC | -1 | 29 | 16 | nt | 0 | 6 | nt | nt
C/C=C/c1ccc2c(c1)O[C@H](CN(C)C(=O)C1CCOCC1)[C@H](C)CN([C@@H](C)CO)S2(=O)=O | nt | -2 | nt | nt | nt | nt | nt | nt
O=C(C[C@H]1C[C@@H]2c3cc(NC(=O)C4CCC4)ccc3O[C@@H]2[C@H](CO)O1)NC1CCCC1 | nt | -3 | nt | nt | nt | nt | nt | nt
COC(=O)c1[nH]c2ccc(Cl)cc2c1NC(=O)CN1CCc2cc(OC)c(OC)cc2C1 | 9 | 2 | -16 | -17 | 41* | nt | 60* | -3
O=C1CC(c2ccc(F)cc2)Sc2nc(-c3ccccc3)c(-c3ccccc3)n21 (stereo not drawn) | -5 | nt | 5 | -9 | 3 | 5 | nt | nt
Cc1cc(C(=O)O)ccc1-c1ccc(/C=C2\NC(=O)N(Cc3ccc(F)cc3)C2=O)o1 | 26 | nt | -21 | -7 | 58* | 0 | 44* | 0
O=C(O)c1cc(-c2ccc(/C=C3\NC(=O)N(c4ccccc4)C3=O)o2)ccc1Cl | 18 | 6 | 67* | -1 | 58* | 9 | 35* | -3
C=CCn1c(COc2ccccc2-c2ccccc2)nnc1SCC(=O)NC(=O)NCc1ccco1 | -5 | -1 | 19 | 9 | 1 | -4 | nt | nt
C[C@H](CO)N1C[C@H](C)[C@@H](CN(C)Cc2ccc(Oc3ccccc3)cc2)Oc2ccc(NC(=O)NC3CCCCC3)cc2C1=O | nt | -6 | nt | nt | nt | nt | nt | nt
CN1CCN(C(=O)C[C@@H]2C[C@H]3c4cc(NC(=O)Nc5ccc(F)cc5)ccc4O[C@H]3[C@H](CO)O2)CC1 | nt | -2 | nt | nt | nt | nt | nt | nt
Cc1cccc(C(=O)Nc2nnc(SCC(=O)Nc3ccc4c(c3)oc3ccccc34)s2)c1 | 14 | nt | 5 | 14 | 81* | -2 | 84* | -2
O=C1C=C(O)CC(c2ccco2)C1 (stereo not drawn) | 13 | -4 | 10 | 1 | 46* | nt | 53* | -4
